Experimental data reported in PubChem BioAssay AID894 (National Center for Advancing Translational Sciences (NCATS), 2007).
Among all 150,000 compounds or so, about 6,500 (4.3%) were called active. Not shown: some 12% with an inconclusive outcome. Many of the other results were omitted from the sample, so actives are more common in it than they were. Values without a mark were called inactive. Calls follow the shape of the dose curve; as a rule, active = well fitted inhibition curve with a large enough effect (not every such curve was filed as active); inconclusive = small, poorly fitted or top-dose-only effect, or another doubt; inactive = no such curve, though single readings can be large or run the other way.

Each molecule was assayed against 15-hydroxyprostaglandin dehydrogenase [NAD(+)] (Homo sapiens) (UniProt P15428) (assay: qHTS Assay for Inhibitors of HPGD (15-Hydroxyprostaglandin Dehydrogenase)). Conditions: purified HPGD, NADH fluorescence kinetic, PGE2 substrate; activity change, negative = inhibition: stronger effect = lower value.
Outline: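 NADH formation kinetics: reaction with 30 uM PGE2 and 1 mM NAD+ (final), 20 nM enzyme, Tris-HCl pH 8 with Tween 20, after 15 min compound preincubation at room temperature. Fluorescence change, last versus first of five reads.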
% is scaled to controls: 0 for no effect and ±100 for the full control effect; potency is read from the fitted curve at half-maximal effect.

Sequence of 15-hydroxyprostaglandin dehydrogenase [NAD(+)] (Homo sapiens) (P15428 whole entry, looked up): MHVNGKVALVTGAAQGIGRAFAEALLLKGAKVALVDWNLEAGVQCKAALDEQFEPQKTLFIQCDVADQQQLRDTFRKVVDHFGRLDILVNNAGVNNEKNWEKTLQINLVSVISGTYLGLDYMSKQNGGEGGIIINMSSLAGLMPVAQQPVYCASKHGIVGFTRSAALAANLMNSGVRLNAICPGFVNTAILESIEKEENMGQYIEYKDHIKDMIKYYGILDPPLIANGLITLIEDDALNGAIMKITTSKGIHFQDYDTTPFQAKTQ

Row | Compound | activity change, negative = inhibition | Potency
1 | CCOC(=O)c1nnn(-c2nc(OC)nc(N(C)C)n2)c1-c1ccccc1 | -1.76% | 
2 | O=C(OCC(=O)c1cccs1)C1=COCCO1 | -17.4% | 
3 | CCC(C)NC(=O)CCCc1ccccc1 (configuration not stated) | -18.7% | 
4 | CCc1ccc(C2C(C#N)=C(N)N(N(C)C)C3=C2C(=O)CCC3)s1 (configuration not stated) | -10.8% | 
5 | CCOc1ccc(OCC)c(NC(=O)C2CCN(S(=O)(=O)c3c(C)noc3C)CC2)c1 | -8.5% | 
6 | COc1cccc(NC(=S)NCCCN2CCOCC2)c1 | -6.46% | 
7 | C/C(=N\NC(=O)Cc1ccc(F)cc1)c1ccc(F)cc1 | -3.27% | 
8 | COc1ccc(N2C(=O)CC(SC(C)C)C2=O)cc1 (configuration not stated) | -4.33% | 
9 | NC(=O)c1c(NC(=O)CSc2nnc(-c3ccco3)n2N)sc2c1CCCC2 |  | 14.1 µM (active)
10 | Cc1nc2ccc(C(=O)N3CCSCC3)cc2s1 |  | 1.58 µM (active)
11 | N#Cc1c(NC(=O)c2ccc(N3CCOCC3)c([N+](=O)[O-])c2)sc2c1CCCC2 | -10.9% | 
12 | O=C(CN1CCN(S(=O)(=O)c2ccc(Br)cc2)CC1)Nc1ccccc1C(=O)c1ccccc1 | -12.5% | 
13 | Nc1nnc(SCCN2C(=O)c3ccccc3S2(=O)=O)s1 | -12.2% | 
14 | Cc1ccc(S(=O)(=O)N(C)CC(=O)N2CCc3ccccc32)cc1 | -3.12% | 
15 | O=C(CSc1nc(-c2ccco2)cc(C(F)(F)F)n1)N1CCc2ccccc2C1 |  | 2.24 µM (active)
16 | COc1ccc(Nc2ncnc3ccc(OC)cc23)cc1 | -4.83% | 
17 | O=C(CCOc1ccccc1)NCc1ccccc1 | -13.4% | 
18 | COC(=O)c1cc(C(=O)CSc2nc(C)cc(C)n2)ccc1O |  | 17.8 µM (active)
19 | CCOc1ccc(N2C(=O)/C(=C/c3ccc(C)o3)N(C)C2=S)cc1 | -30% | 
20 | O=C(O)c1cccc(N2C(=O)Nc3ccccc3N2O)c1 | -2.37% | 
21 | C/C(=N/NS(=O)(=O)c1ccccc1)c1ccc(NC(=O)C(F)(F)F)cc1 | -4.99% | 
22 | Cn1c(=O)c(Sc2ccc(Cl)cc2)c(O)c2ccccc21 | -12.7% | 
23 | CC(C)CNC(=O)c1cc(-c2ccc(Br)cc2)on1 | -23.1% | 
24 | COc1cc(C(=S)N2CCOCC2)cc(OC)c1OC(=O)c1cc([N+](=O)[O-])cc([N+](=O)[O-])c1 | -12% | 
25 | Cc1ccc(N(CC(O)CN2CCCC2)S(=O)(=O)c2ccccc2)cc1 (configuration not stated) | -2.29% | 
26 | CSc1ccc(CCNC(=O)C2CCN(c3nnc(-n4cccc4)s3)CC2)cc1 | 2.14% | 
27 | CSCc1ccc(C(=O)Nc2cc(C)cc(C)c2)cc1 | -12.7% | 
